# CF NFkB inh: inhibitors of PAF-induced NF-kB signaling, primary screen, cell-based, GFP fluorescence, uHTS; KKLEB NF-kB-GFP reporter, GFP fluorescence overnight; inhibition, % at 5 µM; actives 0.86% (n = 360,000); AID 588850, 2011;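 active = at least 50% inhibition at 5 µM, scaled per plate between neutral and stimulator controls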;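 also: PAF is a Pseudomonas aeruginosa culture filtrate used as stimulus; plate controls were PAF-stimulated DMSO wells for no effect and unstimulated DMSO wells for full effect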
# ABHD5-PLIN5 inh: ABHD5-PLIN5 interaction inhibitors, primary screen, cell lysate, split luciferase complementation, luminescence; Perilipin-5 (Homo sapiens) + 1-acylglycerol-3-phosphate O-acyltransferase ABHD5 (Homo …; Split G. princeps luciferase complementation, 4 h; inhibition, % at 4 µM; actives 0.78% (n = 360,000); AID 602281, 2012;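 active = inhibition above the mean inhibition across every tested compound plus 3 SD, cut at about 22% in these data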;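 also: 0% = DMSO only wells and the 100% control is not disclosed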
# Target sequence (Q00G26 whole entry, looked up): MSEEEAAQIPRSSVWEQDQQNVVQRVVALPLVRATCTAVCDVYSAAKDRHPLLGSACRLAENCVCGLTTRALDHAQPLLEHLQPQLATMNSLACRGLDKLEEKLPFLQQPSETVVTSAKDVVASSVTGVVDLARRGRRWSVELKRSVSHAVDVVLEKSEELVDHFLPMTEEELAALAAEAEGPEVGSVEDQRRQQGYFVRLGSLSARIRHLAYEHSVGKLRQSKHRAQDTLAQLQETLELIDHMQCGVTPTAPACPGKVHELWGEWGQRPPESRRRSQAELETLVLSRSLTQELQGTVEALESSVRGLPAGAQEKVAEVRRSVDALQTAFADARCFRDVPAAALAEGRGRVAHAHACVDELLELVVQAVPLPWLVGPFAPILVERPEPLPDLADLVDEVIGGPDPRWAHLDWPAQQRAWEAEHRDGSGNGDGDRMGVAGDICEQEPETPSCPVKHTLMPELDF
# Target sequence (Q8WTS1 whole entry, looked up): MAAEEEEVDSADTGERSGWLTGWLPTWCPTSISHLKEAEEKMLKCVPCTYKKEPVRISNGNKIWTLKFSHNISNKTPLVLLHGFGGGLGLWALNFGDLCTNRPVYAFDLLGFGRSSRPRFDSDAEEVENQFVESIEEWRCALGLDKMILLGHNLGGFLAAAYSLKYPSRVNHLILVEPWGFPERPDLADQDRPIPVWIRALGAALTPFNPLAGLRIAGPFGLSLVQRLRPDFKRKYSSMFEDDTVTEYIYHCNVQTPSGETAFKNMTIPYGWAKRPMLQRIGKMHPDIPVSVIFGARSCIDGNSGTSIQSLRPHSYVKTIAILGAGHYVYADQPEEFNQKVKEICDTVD
# KKLEB cytotox: cytotoxicity in KKLEB CF airway cells, primary screen, cytotoxicity control for CF NF-kB inhibitor project, cell-based, uHTS, fluorescence assay plates; actives 0.36% (n = 360,000); AID 602141, 2011; activity change (cytotoxicity), % at 5 µM; KKLEB CF airway cells viability, ATPlite luminescence, overnight; stronger effect = lower value; cells stimulated with P. aeruginosa culture filtrate;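 active = corrected activity change at or below -50% at 5 µM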
# HIF-2a inh: HIF-2a reporter inhibitors, primary screen, luminescence, 786-0 RCC cells; 786-0 RCC cells HIF-2a reporter, luciferase luminescence, overnight; inhibition, % at 18.8 µM; actives 0.72% (n = 360,000);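 active = inhibition of the luminescence signal of 40% or more relative to plate controls, in a single-dose primary screen at 18.75 µM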
# TRPM1 prom inh: inhibitors of MITF-dependent TRPM1 promoter reporter, primary screen, cell-based, SK-MEL-5, single point, luciferase; SK-MEL-5 TRPM1 promoter luciferase, 24 h; inhibition, % at 12.5 µM; actives 0.83% (n = 330,000); AID 488899, 2010;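 active = mean inhibition across replicates of 60% or more, whatever share of single replicates reaches that level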
# Peg3 promoter: Peg3 promoter-driven luciferase inhibitors, primary screen, cell-based, HeLa, luciferase luminescence; HeLa PEG-Prom luciferase reporter, overnight; inhibition, % at 20 µM; actives 1.7% (n = 360,000);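 active = inhibition of at least 50% at 20 µM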
# An asterisk follows results filed as active; . = no result given. Rows were chosen to be rich in hits. Some 3.1% of all compounds tested hit in one or more screens of this group.
SMILES,CF NFkB inh,ABHD5-PLIN5 inh,KKLEB cytotox,HIF-2a inh,TRPM1 prom inh,Peg3 promoter
CCOC(=O)c1c(NC(=O)COC(=O)CCOc2ccc(C)cc2)sc(C(=O)N(C)C)c1C,16,16,-9,4,0,10
O=C(CCOc1ccccc1)Nc1ccnn1C1CCN(Cc2ccc(CO)o2)CC1,-1,-5,-5,13,2,8
COc1ccc(/C=N/Nc2cc(C)nc3c(C)cccc23)cc1,-58,4,-5,-14,79*,111*
CCOc1ccc2nc(NC3=NC(C)(C)C=C(C)N3)nc(C)c2c1,-28,3,-5,-2,12,53*
O=C1OC(Nc2ccc(F)cc2F)c2ccccc21 (centres undefined),-7,-4,1,3,12,10
COc1cc(OC)c(N(C)S(=O)(=O)c2cccc(C(=O)Nc3nccs3)c2)cc1Cl,-14,8,12,22,1,51*
CN1CCN(CCCNC(=O)c2ccc(/C=C3\Sc4ccccc4N(Cc4ccc(F)cc4)C3=O)cc2)CC1,-4,13,-14,-4,22,104*
COC(=O)C[C@H]1C=C[C@@H](NC(=O)Nc2c(C)noc2C)[C@@H](CO)O1,.,5,.,3,.,.
CC(O)(c1ccc(F)c(F)c1)c1nc(-c2ccc(Cl)cc2)cs1 (centres undefined),-14,-3,8,2,.,76*
C[C@@H]1C[C@H]2[C@@H]3CCC4=CC(=O)C=C[C@]4(C)[C@@]3(F)[C@@H](O)C[C@]2(C)[C@@]1(O)C(=O)COP(=O)(O)O,67*,5,-39,18,-16,-7
O=C(CSc1nc2nn(-c3ccccc3)c(=O)c-2c2n1CCCCC2)NCCc1ccccc1,12,7,-4,5,-6,6
NCCCn1c(C(=O)c2cc(Cl)c(N)c(Cl)c2)c2ccc([N+](=O)[O-])cc2[n+]1[O-],-1,8,-4,17,54,57*
Cc1cc(C(=O)NC2CC(C)(C)Cc3c2cnn3-c2ccccc2)n(C)n1 (centres undefined),18,4,1,18,0,6
C[C@@H]1CCCCO[C@H](CN(C)Cc2ccc(C(F)(F)F)cc2)[C@H](C)CN([C@@H](C)CO)C(=O)c2cc(NC(=O)Cc3ccccc3)ccc2O1,22,11,-8,-30,.,50*
Cc1sc2nc(C)n(/N=C/N(C)C)c(=O)c2c1C,-12,0,5,13,3,-18
CN(C)/C=C/C(=O)c1ccc(N2CCN(c3ncc(C(F)(F)F)cc3Cl)CC2)cc1,15,0,8,11,26,73*
CCCCNC(=S)NCC(c1ccccc1)c1c[nH]c2ccccc12 (centres undefined),-9,-15,10,22,15,23
CCOc1ccccc1N(CC(=O)NC1CCCCC1)C(=O)CCC(=O)Nc1cc(C)ccn1,8,0,-9,15,11,1
COc1cccc(/C=N/NC(=O)c2ccc3nc[nH]c3c2)c1O,-5,-2,3,2,5,0
COc1cccc(C(NC(C)=O)c2ccc3cccnc3c2O)c1 (centres undefined),-10,1,19,16,84*,47
C[C@@H]1CCCCO[C@@H](CN(C)CC2CCCCC2)[C@@H](C)CN([C@H](C)CO)C(=O)c2cc(NS(=O)(=O)c3ccc(Cl)cc3)ccc2O1,-24,1,16,-43,.,90*
Cc1ccc(C)c(CN2C(=O)c3ccccc3S(=O)(=O)c3ccc(C(=O)N4CCN(C)CC4)cc32)c1,9,2,-1,22,12,5
CC(=O)c1ccc(OCc2nnn(CC(=O)NS(=O)(=O)Cc3ccccc3)c2-c2ccccc2)cc1,-25,0,-11,8,.,-3
Cc1cccc(C)c1NC(=O)CN(C)C(=O)CC1Sc2ccccc2NC1=O (centres undefined),0,3,12,-14,17,-4
C#CCOCCOCCOCCNc1nc(N2CCN(C(=O)CCCCCCCCCCNC(=O)[C@H](CO)n3cc(CCCSC)nn3)CC2)nc(N2CCN(C(=O)CCCCCCCCCCNC(=O)[C@H](CCCCN)n3cc(CCO)nn3)CC2)n1,5,49*,5,-2,7,15
COc1ccc(C[C@@H]2CN3C(=NC[C@@H]3Cc3ccc(O)cc3)N2C[C@H](C)NC(=O)CCC2CCCCC2)cc1,0,12,-19,-15,-17,68*
COc1ccccc1OCC(=O)N(Cc1nnc(-c2ccccc2Cl)o1)C1CC1,26,3,-4,15,10,12
CC(C)N1C(=O)/C(=C\c2nc3ccccc3c(=O)[nH]2)c2ccccc21,21,18,2,31,-18,61*
Oc1c(C(Nc2cccc(C(F)(F)F)c2)c2cccnc2)ccc2cccnc12 (centres undefined),-10,9,-1,14,-25,13

# Assay outcomes from PubChem.
